# Key:
# Test in all cases: DAPPL (digital affinity profiling via proximity ligation, sequencing); 10 mM Tris-HCl pH 7.5, 50 mM NaCl, 1 mM DTT, 4% glycerol, room temperature, 30 min; GST-TFs on glutathione beads, 16-mer random dsDNA library, 0.1% formaldehyde crosslink after washing; high values mean tight binding
# Conditions in all cases: protein: recombinant; tags: N-terminal GST; dsDNA, one strand shown
# FLI1 = molecular target: T1, FLI1 (Homo sapiens, UniProt Q01543 1-452)
# T1 sequence: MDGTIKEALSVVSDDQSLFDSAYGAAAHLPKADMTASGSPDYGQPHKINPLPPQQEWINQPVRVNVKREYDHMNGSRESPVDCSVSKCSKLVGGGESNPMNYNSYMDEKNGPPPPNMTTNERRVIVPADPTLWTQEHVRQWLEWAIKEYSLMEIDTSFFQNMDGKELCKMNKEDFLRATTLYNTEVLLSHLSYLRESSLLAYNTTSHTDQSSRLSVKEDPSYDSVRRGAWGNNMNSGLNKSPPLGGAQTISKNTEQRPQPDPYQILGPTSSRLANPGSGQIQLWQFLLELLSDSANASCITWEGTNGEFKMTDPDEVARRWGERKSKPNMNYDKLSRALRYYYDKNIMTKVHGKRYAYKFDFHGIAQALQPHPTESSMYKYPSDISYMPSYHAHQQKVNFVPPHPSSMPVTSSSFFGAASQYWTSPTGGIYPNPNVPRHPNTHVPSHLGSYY
# In short: (§1)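 Human transcription factors were made in yeast as GST fusions, captured on glutathione beads and barcoded with DNA. With a tag-only sample included, the pool was incubated with 200 nmole of a random double-stranded 16-mer DNA library in Tris/NaCl/DTT/glycerol buffer at room temperature for 30 min, then crosslinked with 0.1% formaldehyde after washing, ligated by proximity, amplified and sequenced. For binding signal, each hexamer's read frequency for a factor is divided by its frequency for the tag-only sample.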
# ELK1 = molecular target: T2, ELK1 (Homo sapiens, UniProt P19419 1-428)
# T2 sequence: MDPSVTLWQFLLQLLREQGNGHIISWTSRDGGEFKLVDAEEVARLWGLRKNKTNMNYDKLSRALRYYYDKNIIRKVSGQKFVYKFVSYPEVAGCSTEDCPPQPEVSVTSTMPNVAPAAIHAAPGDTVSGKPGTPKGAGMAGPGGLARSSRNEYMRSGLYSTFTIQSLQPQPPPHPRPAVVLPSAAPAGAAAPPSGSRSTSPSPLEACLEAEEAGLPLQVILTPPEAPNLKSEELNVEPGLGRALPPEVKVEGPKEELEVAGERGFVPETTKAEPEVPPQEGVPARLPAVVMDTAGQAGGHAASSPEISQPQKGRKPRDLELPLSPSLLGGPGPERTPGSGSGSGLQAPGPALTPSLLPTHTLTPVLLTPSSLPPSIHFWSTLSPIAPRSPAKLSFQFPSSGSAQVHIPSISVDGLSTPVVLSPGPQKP
# In short: as §1
# GABPA = molecular target: T3, GABPA (Homo sapiens, UniProt Q06546 1-454)
# T3 sequence: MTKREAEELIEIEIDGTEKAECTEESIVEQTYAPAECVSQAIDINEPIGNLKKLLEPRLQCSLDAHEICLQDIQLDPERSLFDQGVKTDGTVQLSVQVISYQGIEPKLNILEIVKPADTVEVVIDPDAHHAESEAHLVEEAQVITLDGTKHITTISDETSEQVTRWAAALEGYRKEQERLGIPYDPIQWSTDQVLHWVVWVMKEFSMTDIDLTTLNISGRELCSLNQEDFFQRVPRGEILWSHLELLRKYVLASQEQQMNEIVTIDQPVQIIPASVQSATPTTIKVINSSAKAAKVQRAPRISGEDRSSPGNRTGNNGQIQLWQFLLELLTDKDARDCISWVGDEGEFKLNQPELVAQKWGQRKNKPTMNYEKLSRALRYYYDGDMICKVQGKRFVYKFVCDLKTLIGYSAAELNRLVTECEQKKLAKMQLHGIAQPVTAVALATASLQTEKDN
# In short: as §1
# ERG = molecular target: T4, ERG (Homo sapiens, UniProt P11308 1-479)
# T4 sequence: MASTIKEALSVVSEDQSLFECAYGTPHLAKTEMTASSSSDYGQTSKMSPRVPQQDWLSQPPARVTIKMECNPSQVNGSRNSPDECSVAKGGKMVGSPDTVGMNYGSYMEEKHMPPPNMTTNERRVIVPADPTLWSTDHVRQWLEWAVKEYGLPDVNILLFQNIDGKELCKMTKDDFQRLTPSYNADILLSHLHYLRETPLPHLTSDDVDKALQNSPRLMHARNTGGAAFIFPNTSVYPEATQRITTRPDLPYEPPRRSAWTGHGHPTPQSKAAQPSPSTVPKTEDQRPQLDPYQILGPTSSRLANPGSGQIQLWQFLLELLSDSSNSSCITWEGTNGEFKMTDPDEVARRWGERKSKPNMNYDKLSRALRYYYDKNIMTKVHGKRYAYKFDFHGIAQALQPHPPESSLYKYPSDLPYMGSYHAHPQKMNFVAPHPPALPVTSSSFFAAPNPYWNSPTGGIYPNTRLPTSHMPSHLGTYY
# In short: as §1
# ELF1 = ELF1 (Homo sapiens, UniProt P32519 1-619)
# Sequence of ELF1 (P32519 whole entry): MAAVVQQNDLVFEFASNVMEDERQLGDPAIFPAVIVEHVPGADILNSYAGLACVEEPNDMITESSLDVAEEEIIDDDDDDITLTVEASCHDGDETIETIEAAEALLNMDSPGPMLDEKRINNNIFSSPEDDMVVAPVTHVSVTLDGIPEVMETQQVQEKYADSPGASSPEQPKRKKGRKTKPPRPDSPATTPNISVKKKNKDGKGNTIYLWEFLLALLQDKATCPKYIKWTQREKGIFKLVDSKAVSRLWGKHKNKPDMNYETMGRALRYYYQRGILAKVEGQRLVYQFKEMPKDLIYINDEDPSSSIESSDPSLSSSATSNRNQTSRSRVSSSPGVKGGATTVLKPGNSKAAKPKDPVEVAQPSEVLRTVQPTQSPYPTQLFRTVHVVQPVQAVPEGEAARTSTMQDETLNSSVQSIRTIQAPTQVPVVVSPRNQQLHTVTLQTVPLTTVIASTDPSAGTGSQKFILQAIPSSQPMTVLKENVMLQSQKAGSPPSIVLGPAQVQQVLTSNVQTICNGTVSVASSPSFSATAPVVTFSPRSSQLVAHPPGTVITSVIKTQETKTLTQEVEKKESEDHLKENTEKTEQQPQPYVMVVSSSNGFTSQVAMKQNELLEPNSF
# In short: as §1
# EHF = molecular target: T5, EHF (Homo sapiens, UniProt Q9NZC4 1-300)
# T5 sequence: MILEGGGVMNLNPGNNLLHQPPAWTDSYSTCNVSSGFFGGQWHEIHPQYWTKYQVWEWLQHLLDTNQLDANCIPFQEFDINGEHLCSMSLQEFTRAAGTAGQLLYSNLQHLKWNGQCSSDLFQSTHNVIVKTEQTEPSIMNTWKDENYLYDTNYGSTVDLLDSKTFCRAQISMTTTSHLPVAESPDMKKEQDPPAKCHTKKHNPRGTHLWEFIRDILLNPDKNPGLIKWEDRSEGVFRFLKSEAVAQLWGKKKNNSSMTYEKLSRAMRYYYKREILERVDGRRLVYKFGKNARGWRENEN
# In short: as §1
# SPI1 = SPI1 (Homo sapiens, UniProt P17947 1-270)
# In short: as §1
# SPIB = SPIB (Homo sapiens, UniProt Q01892 1-262)
# Sequence of SPIB (Q01892 whole entry): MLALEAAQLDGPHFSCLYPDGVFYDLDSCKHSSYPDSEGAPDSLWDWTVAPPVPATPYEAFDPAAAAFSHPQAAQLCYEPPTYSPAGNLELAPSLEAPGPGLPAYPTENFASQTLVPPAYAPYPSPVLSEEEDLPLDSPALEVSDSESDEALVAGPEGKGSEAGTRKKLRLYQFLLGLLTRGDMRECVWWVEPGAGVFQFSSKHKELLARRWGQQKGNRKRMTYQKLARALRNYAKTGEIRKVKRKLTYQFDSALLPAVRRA
# In short: as §1
# ELK3 = molecular target: T6, ELK3 (Homo sapiens, UniProt P41970 1-407)
# T6 sequence: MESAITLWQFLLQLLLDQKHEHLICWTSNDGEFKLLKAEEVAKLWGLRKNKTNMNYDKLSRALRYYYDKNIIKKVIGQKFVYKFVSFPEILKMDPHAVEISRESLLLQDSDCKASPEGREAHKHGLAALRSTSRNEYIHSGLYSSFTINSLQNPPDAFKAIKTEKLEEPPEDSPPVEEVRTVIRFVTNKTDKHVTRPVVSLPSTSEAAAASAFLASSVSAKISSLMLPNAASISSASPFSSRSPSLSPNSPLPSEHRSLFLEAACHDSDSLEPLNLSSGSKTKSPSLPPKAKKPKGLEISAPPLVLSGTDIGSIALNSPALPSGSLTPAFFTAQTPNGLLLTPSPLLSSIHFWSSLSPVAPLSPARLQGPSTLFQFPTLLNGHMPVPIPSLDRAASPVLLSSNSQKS
# In short: as §1
# FEV = molecular target: T7, FEV (Homo sapiens, UniProt Q99581 1-238)
# T7 sequence: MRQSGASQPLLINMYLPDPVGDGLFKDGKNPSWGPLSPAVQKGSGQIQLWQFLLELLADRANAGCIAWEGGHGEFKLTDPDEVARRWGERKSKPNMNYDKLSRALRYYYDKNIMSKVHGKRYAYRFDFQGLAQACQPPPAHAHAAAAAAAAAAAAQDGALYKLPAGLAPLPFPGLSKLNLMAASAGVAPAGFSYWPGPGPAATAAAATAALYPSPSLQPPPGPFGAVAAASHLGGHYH
# In short: as §1
# ETV5 = ETV5 (Homo sapiens, UniProt P41161 1-510)
# Sequence of ETV5 (P41161 whole entry): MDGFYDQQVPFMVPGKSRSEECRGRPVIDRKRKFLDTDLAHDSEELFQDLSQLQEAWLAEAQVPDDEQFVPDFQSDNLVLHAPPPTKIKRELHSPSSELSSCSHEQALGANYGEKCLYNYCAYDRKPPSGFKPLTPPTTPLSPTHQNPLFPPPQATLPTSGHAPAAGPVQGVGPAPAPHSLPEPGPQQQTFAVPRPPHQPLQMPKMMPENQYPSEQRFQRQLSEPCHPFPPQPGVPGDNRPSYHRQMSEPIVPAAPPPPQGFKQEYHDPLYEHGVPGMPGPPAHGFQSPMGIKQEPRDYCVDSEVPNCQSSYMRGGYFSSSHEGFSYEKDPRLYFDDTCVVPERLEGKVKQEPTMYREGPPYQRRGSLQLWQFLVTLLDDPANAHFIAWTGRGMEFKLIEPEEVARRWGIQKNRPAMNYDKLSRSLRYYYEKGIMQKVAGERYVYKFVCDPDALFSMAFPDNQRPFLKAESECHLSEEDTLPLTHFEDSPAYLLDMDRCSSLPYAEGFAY
# In short: as §1
# SPIC = molecular target: T8, SPIC (Homo sapiens, UniProt Q8N5J4 1-248)
# T8 sequence: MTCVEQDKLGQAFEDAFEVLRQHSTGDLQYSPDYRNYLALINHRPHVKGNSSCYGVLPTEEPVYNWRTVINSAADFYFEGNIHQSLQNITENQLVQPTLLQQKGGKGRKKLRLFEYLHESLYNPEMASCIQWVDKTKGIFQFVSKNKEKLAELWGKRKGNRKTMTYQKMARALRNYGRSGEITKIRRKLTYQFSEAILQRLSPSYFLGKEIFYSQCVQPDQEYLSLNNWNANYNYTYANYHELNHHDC
# In short: as §1
# ELF4 = ELF4 (Homo sapiens, UniProt Q99607 1-663)
# Sequence of ELF4 (Q99607 whole entry): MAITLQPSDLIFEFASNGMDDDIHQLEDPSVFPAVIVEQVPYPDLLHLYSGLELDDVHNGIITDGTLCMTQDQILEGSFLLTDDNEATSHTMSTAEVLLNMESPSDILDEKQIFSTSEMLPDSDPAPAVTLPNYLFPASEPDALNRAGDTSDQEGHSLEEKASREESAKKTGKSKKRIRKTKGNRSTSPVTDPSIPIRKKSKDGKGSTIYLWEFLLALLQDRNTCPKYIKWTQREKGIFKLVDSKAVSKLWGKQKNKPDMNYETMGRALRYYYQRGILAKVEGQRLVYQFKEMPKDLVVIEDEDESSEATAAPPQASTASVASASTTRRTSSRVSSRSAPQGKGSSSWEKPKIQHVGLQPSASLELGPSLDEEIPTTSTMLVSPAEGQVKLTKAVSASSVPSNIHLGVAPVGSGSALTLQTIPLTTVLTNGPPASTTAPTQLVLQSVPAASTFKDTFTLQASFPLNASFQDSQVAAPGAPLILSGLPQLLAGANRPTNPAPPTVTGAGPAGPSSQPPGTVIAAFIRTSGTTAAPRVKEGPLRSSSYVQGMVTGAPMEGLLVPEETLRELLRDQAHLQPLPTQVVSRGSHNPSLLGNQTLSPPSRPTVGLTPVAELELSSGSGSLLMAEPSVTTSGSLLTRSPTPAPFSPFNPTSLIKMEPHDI
# In short: as §1
# ELK4 = molecular target: T9, ELK4 (Homo sapiens, UniProt P28324-2 1-405)
# T9 sequence: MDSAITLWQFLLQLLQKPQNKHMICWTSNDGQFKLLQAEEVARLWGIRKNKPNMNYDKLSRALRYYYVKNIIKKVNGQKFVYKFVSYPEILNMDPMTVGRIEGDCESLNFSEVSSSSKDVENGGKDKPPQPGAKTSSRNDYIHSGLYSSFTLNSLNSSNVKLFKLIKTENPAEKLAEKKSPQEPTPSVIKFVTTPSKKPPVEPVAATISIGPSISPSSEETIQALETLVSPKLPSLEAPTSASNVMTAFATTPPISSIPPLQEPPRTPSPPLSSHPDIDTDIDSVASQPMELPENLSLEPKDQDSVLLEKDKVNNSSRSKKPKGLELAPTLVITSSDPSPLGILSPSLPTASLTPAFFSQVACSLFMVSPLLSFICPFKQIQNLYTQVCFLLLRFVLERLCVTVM
# In short: as §1
# ETV2 = molecular target: T10, ETV2 (Homo sapiens, UniProt O00321 1-342)
# T10 sequence: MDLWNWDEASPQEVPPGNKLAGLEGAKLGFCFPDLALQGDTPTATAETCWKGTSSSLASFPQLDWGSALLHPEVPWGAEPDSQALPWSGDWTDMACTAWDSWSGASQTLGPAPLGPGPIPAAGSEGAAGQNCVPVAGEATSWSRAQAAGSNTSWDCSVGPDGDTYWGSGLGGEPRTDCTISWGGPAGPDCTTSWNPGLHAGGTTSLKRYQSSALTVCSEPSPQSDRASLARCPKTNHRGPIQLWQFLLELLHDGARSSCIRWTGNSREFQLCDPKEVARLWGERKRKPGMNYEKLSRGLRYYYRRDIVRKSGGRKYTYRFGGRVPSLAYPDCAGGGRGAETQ
# In short: as §1
# ELF3 = molecular target: T11, ELF3 (Homo sapiens, UniProt P78545 1-371)
# T11 sequence: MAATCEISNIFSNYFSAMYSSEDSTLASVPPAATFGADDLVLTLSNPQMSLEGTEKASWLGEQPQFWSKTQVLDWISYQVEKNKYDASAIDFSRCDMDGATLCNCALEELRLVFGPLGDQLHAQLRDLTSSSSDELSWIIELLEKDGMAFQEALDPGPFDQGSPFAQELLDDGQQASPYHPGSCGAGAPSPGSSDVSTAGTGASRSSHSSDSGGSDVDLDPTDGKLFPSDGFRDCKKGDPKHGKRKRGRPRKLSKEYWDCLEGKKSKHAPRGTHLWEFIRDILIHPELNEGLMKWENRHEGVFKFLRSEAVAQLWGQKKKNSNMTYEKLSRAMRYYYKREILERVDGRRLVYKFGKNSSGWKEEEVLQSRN
# In short: as §1
# ETV1 = ETV1 (Homo sapiens, UniProt P50549 1-477)
# Sequence of ETV1 (P50549 whole entry): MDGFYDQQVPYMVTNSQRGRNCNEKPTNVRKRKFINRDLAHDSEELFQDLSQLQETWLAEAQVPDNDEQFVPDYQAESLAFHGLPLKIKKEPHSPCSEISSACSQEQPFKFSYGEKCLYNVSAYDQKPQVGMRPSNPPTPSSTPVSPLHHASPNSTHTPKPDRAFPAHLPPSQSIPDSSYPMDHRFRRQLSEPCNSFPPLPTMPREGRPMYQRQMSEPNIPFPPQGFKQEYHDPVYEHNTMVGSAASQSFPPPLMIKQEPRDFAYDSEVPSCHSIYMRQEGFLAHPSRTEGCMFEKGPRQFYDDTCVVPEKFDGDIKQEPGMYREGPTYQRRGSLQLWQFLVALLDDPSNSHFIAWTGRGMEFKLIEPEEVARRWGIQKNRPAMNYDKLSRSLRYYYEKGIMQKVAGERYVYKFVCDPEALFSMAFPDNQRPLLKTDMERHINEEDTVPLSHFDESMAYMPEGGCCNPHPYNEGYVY
# In short: as §1
sequence,measurement,setting,value
GACATC,binding signal,FLI1,"1.36 fold enrichment (6-mer frequency, TF over GST control)"
same,binding signal,ELK1,"1.4 fold enrichment (6-mer frequency, TF over GST control)"
same,binding signal,GABPA,"1.31 fold enrichment (6-mer frequency, TF over GST control)"
same,binding signal,ERG,"1.27 fold enrichment (6-mer frequency, TF over GST control)"
same,binding signal,ELF1,"1.21 fold enrichment (6-mer frequency, TF over GST control)"
same,binding signal,EHF,"1.35 fold enrichment (6-mer frequency, TF over GST control)"
same,binding signal,SPI1,"1.26 fold enrichment (6-mer frequency, TF over GST control)"
same,binding signal,SPIB,"1.3 fold enrichment (6-mer frequency, TF over GST control)"
same,binding signal,ELK3,"1.38 fold enrichment (6-mer frequency, TF over GST control)"
same,binding signal,FEV,"1.73 fold enrichment (6-mer frequency, TF over GST control)"
same,binding signal,ETV5,"1.3 fold enrichment (6-mer frequency, TF over GST control)"
same,binding signal,SPIC,"1.26 fold enrichment (6-mer frequency, TF over GST control)"
same,binding signal,ELF4,"1.26 fold enrichment (6-mer frequency, TF over GST control)"
same,binding signal,ELK4,"1.34 fold enrichment (6-mer frequency, TF over GST control)"
same,binding signal,ETV2,"1.31 fold enrichment (6-mer frequency, TF over GST control)"
same,binding signal,ELF3,"1.23 fold enrichment (6-mer frequency, TF over GST control)"
same,binding signal,ETV1,"1.33 fold enrichment (6-mer frequency, TF over GST control)"

# Source: paper PMC7862700, “An all-to-all approach to the identification of sequence-specific readers for epigenetic DNA modifications on cytosine”
